Not all results are given here.
aSyn UTR act: Activators via SNCA 5'UTR binding, MLPCN; AID 1814; alpha-synuclein 5'UTR reporter, activators screen; activity score, % (tested at 7.5 µM), hits read low; 7.1% of 300,000 active; in the data active means activity score below about -60%
Starred values were filed as active, the others as inactive.

SMILES	aSyn UTR act
O=[N+]([O-])c1cc(Br)cc(C=Nc2ccc3c(c2)OCO3)c1O	-89*
Cn1c(/C=C/c2ccccc2[N+](=O)[O-])nc2ccccc2c1=O	-133*
CCN(CC)c1ccc(NC(=O)/C=C\c2ccccc2Cl)cc1	-190*
c1ccc2oc(-c3csc(NCC4CCCO4)n3)cc2c1 (configuration not stated)	-110*
CN(C)CCOc1nc(-c2ccccc2)nc2c1oc1ccccc12	-88*
O=C(CCl)Nc1cccc(S(=O)(=O)NC2=NCCC2)c1	-180*
CC(=O)N(C)c1nnc(-c2ccccn2)s1	-71*
CC1CCN(c2ccc(NC(=O)Cc3ccccc3)cc2)CC1	-82*
CCCn1nc(NC(=O)COC)c2cc3cc(C)ccc3nc21	-96*
CS(=O)(=O)c1cnc2c(-c3ccsc3)cnn2c1N	-85*
CN(CCc1ccccn1)C(=O)CCc1nnc(CCCc2ccccc2)o1	-91*
O=C(Nc1ccccc1Br)c1ccc2nccnc2c1	-113*
CCOC(=O)c1sc(N/N=C/c2ccccc2)nc1C	-207*
Cc1nnc2sc(-c3ccc(N(C)C)cc3)nn2c1=O	-76*
CCN1C(=O)C(=Cc2cccc(OC)c2Oc2ccc([N+](=O)[O-])cc2[N+](=O)[O-])SC1=S	80
CCN1/C(=C/c2ccc3cc(C)ccc3[n+]2CC)Sc2ccc3sccc3c21	131
Cc1c(C(=O)Nc2cccnc2)oc2ccc(Br)cc12	-246*
Cc1ccc(Cn2ccc(-c3cnc(-c4ccccc4)s3)n2)cc1	-128*
O=C(Nc1cccc2ccccc12)C12CC3CC(C1)CC(n1cnc([N+](=O)[O-])n1)(C3)C2	73
CCOc1ccc(/C=N/NC(=O)c2ccccc2NC(=O)c2ccc(OC)cc2)cc1	-71*
COc1ccccc1Oc1nnnn1-c1ccc(C(N)=O)cc1	-71*
COc1ccc(Cl)c2c1[nH]c1nc(SCc3ccccn3)nnc12	-106*
O=C(Nc1ncc(Cl)cn1)c1cccs1	-69*
N#C/C(=C(/O)c1ccc(-c2cccc([N+](=O)[O-])c2)o1)c1nc2ccccc2s1	-105*
O=C(O)/C=C\C(=O)Nc1ccccc1C#Cc1ccccc1	-87*
SMILES	aSyn UTR act
Cc1ccc(-n2nc3cc(C)c(NC(=S)NC(=O)/C=C/c4ccco4)cc3n2)cc1	-257*
Nn1c(SCc2ccccc2)nnc1-c1ccccn1	-70*
COc1ccc2cc(C(=O)N3CCN(C)CC3)[nH]c2c1	-154*
CCCNC(=O)Cn1nc([N+](=O)[O-])c([N+](=O)[O-])c1C	-77*
CCOC(=O)Cc1csc(NC(=O)c2ccco2)n1	-162*
Cc1ccc(CNC(=O)Nc2ccccc2)c(C)c1	-153*
CNC(=O)COC(=O)c1ccc(-c2nc3ccccc3s2)s1	-161*
CSc1ccc(C2c3[nH]c4ccccc4c3CCN2C(=O)c2cc(C)n(C)n2)cc1 (configuration not stated)	-287*
COc1ccc(C)cc1N(C(=O)COc1cccc(F)c1)c1nc2ccccc2s1	-110*
Cc1cc(=O)[nH]c(N/N=C/c2sccc2C)n1	-90*
CCOc1cc(/C=N\Nc2nc(Nc3ccccc3)nc(N3CCOCC3)n2)ccc1OC(=O)c1ccco1	-91*
CCCOC(=O)c1ccc(NC(=O)C2C3CCC(C3)C2C(=O)O)cc1 (configuration not stated)	-85*
CC1CCCN(C(=O)Cn2nnc(-c3ccccc3F)n2)C1 (configuration not stated)	-103*
COc1ccc(C2/C=C\CN(C(=O)Nc3ccc(C(F)(F)F)cc3)CC(=O)N2Cc2ccc(F)cc2)cc1 (configuration not stated)	71
Nc1nc(Nc2ccc(Cl)cc2)nc(NCc2ccco2)c1[N+](=O)[O-]	-75*
O=C1C=CCC(/C=C/c2ccccc2)O1 (configuration not stated)	-104*
COc1ccc(-c2cc(C(F)(F)F)nc(S(C)(=O)=O)n2)cc1	-103*
O=C(c1ccccc1)c1nnc(-c2ccccc2F)o1	-104*
CC(=O)/C(=N/Nc1ccc(Br)cc1)N1CCCc2ccccc21	61
C=C1CCC2[C@](C)(CO)[C@H](O)CC[C@@]2(C)[C@@H]1C/C=C1\C(=O)OC[C@H]1O (some centres not stated)	-151*
Cc1cccc(Nc2nc(-c3ccc(F)c(C)c3)cs2)n1	-249*
Cc1cc(/C=N/NC(=O)c2cccc(F)c2)c(C)n1-c1ccccc1	-152*
Cc1ccc(-c2ccc(SCC(=O)Nc3ccc4c(c3)OCCO4)nn2)cc1	-98*
ClC(=C\c1ccccc1)/C=N/N1CCN(c2ccccn2)CC1	-222*
CSc1nc2nccc(/C=C\c3ccccc3)n2n1	-89*
SMILES	aSyn UTR act
O=C(COc1ccc(C(=O)c2ccccc2)cc1)NCc1ccc(F)cc1	113
CC(/C=C/c1ccccc1)=N\Nc1nc(C)cc(C)n1	-96*
COc1ccccc1NC(=O)Nc1ccc(CC#N)cc1	-115*
C#CCSc1nnc(-c2cccc3ccccc23)o1	-104*
O=C(NCCC1=CCCCC1)c1ccc(CN2CCOCC2)cc1	-73*
CCc1cc(C(=O)Nc2ccccc2)cs1	-134*
Fc1ccccc1N1CCN(c2cnc3ccccc3n2)CC1	-70*
COc1cccc(-c2cc(C(=O)NCC3CCCO3)on2)c1 (configuration not stated)	-64*
COc1ccc(CCC(=O)Nc2nc3ccccc3[nH]2)cc1	-127*
COc1ccccc1NC(=O)c1ccc2nc(C)sc2c1	-105*
CC(C)(C)c1cc(NCCCn2ccnc2)n2ncc(-c3ccccc3)c2n1	-149*
Cc1cc(C)cc(NC(=S)Nc2ccccn2)c1	-105*
COc1cccc(Cn2c(=O)oc3ccccc32)c1	-77*
CC1(C)COC(c2coc3ccccc3c2=O)OC1	-97*
O=C(Nc1ccc(F)cc1)Nc1ccc(N2CCOCC2)c2nonc12	-145*
O=C(N/N=C1\CCc2ccccc21)c1ccc(O)cc1	-75*
Clc1ccccc1-c1nnc(-c2cccnc2)o1	-139*
O=C1NC(=O)/C(=C\c2ccc(OCc3cccc(C(=O)O)c3)c(Cl)c2)N1	70
N=c1oc2cc(O)ccc2cc1C(=O)Nc1nc2ccccc2s1	-188*
CNc1ccccc1C(=O)OCC(=O)c1ccc(F)cc1	-70*
Cn1c(-c2nnn(-c3ccc(F)cc3)n2)cc2ccccc21	-156*
CCOc1cc(/C=N/NC(N)=S)cc(Br)c1OCc1ccccc1C	-74*
O=C(N/N=C/c1ccc(OCc2ccccc2)cc1)c1ccncc1	-164*
Cc1ccc(NC(=O)C(=O)Nc2ccc(C)cn2)nc1	-66*
O=C(NCCc1ccccc1)c1c(F)cccc1F	-115*
SMILES	aSyn UTR act
COc1ccccc1C1=NC(c2ccc(C)cc2)N=C1C (configuration not stated)	-78*
O=C(CSc1nc2ccc(Cl)cc2[nH]1)c1ccc2c(c1)OCO2	-67*
c1ccc(CSCc2cn3ccsc3n2)cc1	-176*
COc1ccc(O)c(-c2cc(-c3ccccc3Cl)[nH]n2)c1	-115*
Cc1cc(C(=O)Nc2sc(C)c(C)c2C#N)c(C)o1	-65*
Fc1ccc2nc(Nc3nc4cc5c(cc4s3)OCO5)sc2c1	-232*
Cc1cccc(Nc2nc(N)nc(CSC(=S)N3CCOCC3)n2)c1	-108*
FC(F)Oc1ccccc1/C=N/Nc1nc2ccccc2o1	-165*
CCOc1ccc(C(=O)NCCc2ccccc2)cc1	61
Cc1ccc(Cl)c(OCC(=O)Nc2cccnc2)c1	-116*
Cc1cc(C(=O)CSc2cccc[n+]2[O-])c(C)n1-c1ccc(OC(F)F)cc1	-103*
N#C/C(=C(/O)COc1ccccc1)c1nc2ccccc2s1	-63*
CC(=O)c1sc(NC(=O)c2cccs2)nc1C	-98*
Nc1ccc(-c2nc3cc([N+](=O)[O-])ccc3o2)cc1	-146*
Cc1cc(=O)oc2cc(NC(=O)c3ccccc3Cl)ccc12	-201*
Clc1cc(Cl)c(OCc2nc(-c3ccccn3)no2)cc1Cl	-85*

Compound activity from PubChem.
